Activity calls are given as the source filed them.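 Rule for the calls, unless noted: active = visual image review flags a hit and inhibition of aggregation exceeds 20%; inconclusive = visual hit but inhibition at or below 20%; inactive = no hit on visual image review.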
Legend:
[1] = inhibitors of TNFa-induced NFkB p65 translocation, primary screen, imaging, HUVEC, MLSMR starter and 10KST1 sets (AID 438;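 active = inhibition above 20% together with a positive visual image hit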;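 note: compound added about 3h40 before a 20 min TNFalpha stimulation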;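 for inhibition: signal is the nuclear over cytoplasmic p65 intensity ratio per well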); conditions: HUVEC TNFa-induced p65 nuclear translocation; cell count: measured here: nuclei count (cytotoxicity indicator), at 2.08 µM; inhibition: at 2 µM, stronger effect = higher value, 0% TNFa-plus-vehicle, 100% no-TNFa wells
[2] = reduction of polyQ htt aggregates in cells – imaging, exon1htt(103Q)mCFP cells, high-content imaging, primary screen (AID 483); conditions: exon1htt(103Q)mCFP cell line, aggregate imaging, at 2 µM; inhibition of aggregation: stronger effect = higher value; nuclei count: measured here: cell count, toxicity;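 note: compound exposure lasted 3 days before fixation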;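 for nuclei count: percent of the per-plate median nuclei count of sample wells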
[3] = endothelial E-selectin expression blockers – imaging, HUVEC, immunofluorescence, MLSMR starter and 10KST1 sets, primary screen (AID 487;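 active = visually confirmed hit in the image check and inhibition above 20%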;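 for inhibition: signal is fraction of cell area covered by stained E-selectin grains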;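 for nuclei count: 100% = median nuclei count of all wells on the same plate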); conditions: HUVEC TNFalpha-induced E-selectin immunofluorescence imaging, at 2 µM; inhibition: stronger effect = higher value; nuclei count: measured here: cell number, toxicity
[4] = molecular target: Voltage-gated potassium channel subunit beta-2 (Rattus norvegicus) (UniProt P62483); assay: inhibitors of rat Kvbeta2 reductase activity – biochemical, NADPH fluorescence, primary screen (AID 622;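 active = fluorescence slope higher than the sample average by over 3 SD, cut at about -0.22 in these data, passing the limit was not always enough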;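 note: slope of raw intensity against log time taken from 70 to 1610 s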); conditions: recombinant KvBeta, 4-cyanobenzaldehyde reduction, at 10 µM, stronger effect = higher value
[5] = molecular target: Voltage-gated potassium channel subunit beta-2 (Rattus norvegicus) (UniProt P62483); assay: enhancers of rat Kvbeta2 NADPH turnover – biochemical, NADPH fluorescence, primary screen (AID 623;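 active = NADPH fluorescence slope more negative than the mean of all samples by about 3 SD, 99.7% confidence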;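 note: fluorescence intensity change per second fitted from 20 to 320 s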); conditions: Recombinant KvBeta, NADPH fluorescence decrease slope, 10 min; at 10 µM; stronger effect = lower value
[6] = molecular target: Alpha-2C adrenergic receptor (Homo sapiens) (UniProt P18825); assay: compounds altering alpha2C-coupled GIRK flux – cell-based, HEK293 alpha2C/GIRK1/2, thallium flux, primary screen (AID 624;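 active = fluorescence slope after compound addition differing from the mean of all screened samples at 99.7% confidence, in either direction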;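 note: slope of fluorescence ratio to pre-addition baseline per second over 15 to 24 s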); conditions: thallium flux BTC fluorescence, at 10 µM, actives lie on both sides
[7] = blockers of RIG-like receptor reporter activation – cell-based, Sendai virus stimulus, luciferase, 10K MLSCN set, TLR/RLR signaling modifier project, primary screen (AID 602276;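 active = inhibition at or above 50% at 10 µM; inactive = inhibition below 50%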;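 note: firefly luciferase from ISG56 promoter only with Renilla not read in this screen; 0% = Sendai virus plus DMSO and 100% = medium plus DMSO without virus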); conditions: HEK293 RL24 IRF3 luciferase reporter, at 10 µM, stronger effect = higher value
[8] = TLR3 IRF3 reporter activation blockers – cell-based, poly I:C stimulus, luciferase, 10K MLSCN set, primary screen (AID 602277;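 active = inhibition of the reporter signal at or above 50%; inactive = inhibition below 50%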); conditions: HEK293-TLR3 RL24 IRF3 luciferase reporter, at 10 µM, stronger effect = higher value

Sequence of Voltage-gated potassium channel subunit beta-2 (Rattus norvegicus) (P62483 whole entry, looked up): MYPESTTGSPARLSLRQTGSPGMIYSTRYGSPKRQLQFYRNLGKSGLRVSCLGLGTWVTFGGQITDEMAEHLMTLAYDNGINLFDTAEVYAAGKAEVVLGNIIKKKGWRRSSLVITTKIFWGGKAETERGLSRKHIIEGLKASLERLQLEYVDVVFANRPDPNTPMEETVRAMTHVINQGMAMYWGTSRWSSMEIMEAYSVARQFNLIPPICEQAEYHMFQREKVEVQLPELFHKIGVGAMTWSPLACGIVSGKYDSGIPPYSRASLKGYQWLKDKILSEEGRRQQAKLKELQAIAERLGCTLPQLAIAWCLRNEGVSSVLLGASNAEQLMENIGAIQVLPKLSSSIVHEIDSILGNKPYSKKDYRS
Sequence of Alpha-2C adrenergic receptor (Homo sapiens) (P18825 whole entry, looked up): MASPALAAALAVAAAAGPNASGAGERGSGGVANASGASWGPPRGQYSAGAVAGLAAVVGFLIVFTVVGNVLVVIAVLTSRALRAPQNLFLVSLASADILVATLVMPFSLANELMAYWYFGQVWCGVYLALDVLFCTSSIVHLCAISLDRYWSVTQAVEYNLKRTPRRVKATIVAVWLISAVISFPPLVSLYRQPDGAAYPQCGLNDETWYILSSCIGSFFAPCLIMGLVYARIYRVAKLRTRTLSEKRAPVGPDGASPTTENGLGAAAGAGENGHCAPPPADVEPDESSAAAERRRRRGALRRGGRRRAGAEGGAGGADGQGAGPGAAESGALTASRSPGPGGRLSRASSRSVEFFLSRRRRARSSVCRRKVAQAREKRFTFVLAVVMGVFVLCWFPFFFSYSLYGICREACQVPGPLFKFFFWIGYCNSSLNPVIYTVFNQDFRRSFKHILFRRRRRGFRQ

Compound | cell count [1] | inhibition [1] | inhibition of aggregation [2] | nuclei count [2] [%] | inhibition [3] | nuclei count [3] [%] | fluorescence slope [4] | NADPH fluorescence slope [5] | slope [6] | inhibition [7] | inhibition [8]
N#Cc1ccccc1NC(=O)CSc1nnc(-c2ccccc2)n1-c1ccccc1 | 556 | -25.3% (inactive) | -20.9% (inactive) | 99.9 | -1.6% (inactive) | 83.7 | -0.603 (inactive) | -1.9e-05 (inactive) | 0.00673 (inactive) | 1.9% (inactive) | 24.8% (inactive)
CCc1nnc(SCC(=O)NC2CCCCC2)nc1CC | 774 | -14.3% (inactive) | 11.4% (inactive) | 105 | -62.4% (inactive) | 103 | -0.536 (inactive) | 2e-06 (inactive) | 0.00672 (inactive) | -5.14% (inactive) | 5.98% (inactive)
CCOc1ccccc1C(=O)N1CCN(c2cccc(Cl)c2)CC1 | 460 | 24.4% (active) | -20.9% (inactive) | 4 | -294% (inactive) | 104 | -0.614 (inactive) | -5.4e-05 (inactive) | 0.00344 (inactive) | 9.54% (inactive) | 87.8% (active)
Cc1ccccc1NC(=O)CN1CCC(NC(=O)Nc2ccccc2)CC1 | 516 | -1.9% (inactive) | 25.9% (inactive) | 68 | -121% (inactive) | 93 | -0.292 (inactive) | -4.8e-05 (inactive) | 0.00566 (inactive) | 9.37% (inactive) | 9.34% (inactive)
Cc1noc(C(=O)Nc2ccc3c(c2)OCO3)c1Cl | 763 | 0% (inactive) | -14.1% (inactive) | 129 | -40.9% (inactive) | 108 | -0.419 (inactive) | -6.4e-05 (inactive) | 0.00438 (inactive) | -21.3% (inactive) | -27.6% (inactive)
O=C(c1ccc(Br)o1)N1CCN(c2ccc3nnc(-c4ccccc4)n3n2)CC1 | 634 | -0.5% (inactive) | 3% (inactive) | 80.7 | -91.9% (inactive) | 120 | -0.602 (inactive) | -3.4e-05 (inactive) | 0.00664 (inactive) | -4.83% (inactive) | -337% (inactive)
Cc1noc(C)c1S(=O)(=O)N1CCCC(C(=O)NCCc2ccc(Cl)cc2)C1 (configuration not stated) | 402 | 7.3% (inactive) | -8.8% (inactive) | 107 | -78.1% (inactive) | 106 | -0.471 (inactive) | -0.000191 (inactive) | 0.00592 (inactive) | 11.6% (inactive) | 7.58% (inactive)
